MITF primary – human MITF inhibition, primary screen; AlphaScreen MITF homodimerization, bead proximity signal; inhibition, % at 2.6 µM; actives 0.91% (n = 650,000); in the data active = inhibition above about 50%
FBW7 activator – activators of human E3 ligase FBW7; AlphaScreen FBW7–phospho-cyclin E peptide binding, activator screen; Q969H0; normalized activity (activation), % at 26.1 µM; actives 0.13% (n = 650,000); in the data active = normalized activity above about 1.9%;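 note: purified mutant Fbw7 with reduced substrate affinity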
GPR151 activ – activators of human GPR151 | Q8TDV0 | PathHunter beta-arrestin GPR151 cells, luminescence | activation, % at 11.2 µM | actives 1% (n = 650,000) | AID 1508602; in the data active = activation above about 4.9%
Target sequence (Q8TDV0 whole entry, looked up): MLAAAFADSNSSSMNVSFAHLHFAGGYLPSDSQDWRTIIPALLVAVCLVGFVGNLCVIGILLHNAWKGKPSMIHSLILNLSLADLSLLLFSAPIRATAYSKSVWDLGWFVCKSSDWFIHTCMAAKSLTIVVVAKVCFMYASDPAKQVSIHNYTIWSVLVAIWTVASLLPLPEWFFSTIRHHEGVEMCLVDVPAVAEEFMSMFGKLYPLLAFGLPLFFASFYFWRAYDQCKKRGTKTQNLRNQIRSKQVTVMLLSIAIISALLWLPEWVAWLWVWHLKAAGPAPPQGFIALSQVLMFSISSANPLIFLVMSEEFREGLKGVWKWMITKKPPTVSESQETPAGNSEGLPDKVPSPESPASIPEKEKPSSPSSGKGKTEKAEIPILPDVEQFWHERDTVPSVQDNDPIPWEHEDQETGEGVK
TEAD-YAP block – TEAD-YAP interaction inhibition. HEK-TIYL cells, TEAD-Gal4/YAP UAS-luciferase luminescence. AID 1259422. actives 1.4% (n = 640,000). inhibition, % at 9.12 µM; in the data active = inhibition above about 32%
GPR151 conf act – human GPR151 activation, confirmation screen; AID 1508609; GPR151 PathHunter beta-arrestin cells, luminescence, 90 min; % of EA-reagent control over plate median; activation, % at 11.2 µM; 6,700 tested, under 10 active; shares compounds with GPR151 activ;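 active = mean percent activation across replicates above the confirmation screen cutoff of 4.91%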
GPR119 ag – counter-screen for GPR151 activators: effect on human GPR119; shares compounds with GPR151 activ; GPR119 PathHunter beta-arrestin cells, luminescence, 90 min; 0 = compound-well median, 100 = enzyme-acceptor control; activation, % at 11.2 µM; actives 0.3% (n = 6,700);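 active = mean percent activation in the counterscreen above 29.09%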;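 note: counterscreen on off-target GPR119 to flag nonselective hits from the GPR151 activator screen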
Numbers stand for hits. This is a sample that favours compounds with a hit; in the whole collection about 3.5% have one here.

CCC(CO)Nc1ccc2ncc(-c3ccc(OC)cc3)n2n1 (stereo not drawn) was read as MITF primary inactive, FBW7 activator inactive, GPR151 activ inactive and TEAD-YAP block inactive.
`Nc1nnnn1/N=C\C=C\c1ccccc1` gave MITF primary inactive, FBW7 activator inactive, GPR151 activ 9.2, TEAD-YAP block inactive, GPR151 conf act inactive and GPR119 ag inactive.
Screening CCOc1ccc2c(c1)sc(=NC(=O)CSC(C)=O)n2C returned MITF primary inactive, FBW7 activator inactive, GPR151 activ inactive and TEAD-YAP block inactive.
Screening CCc1nn(C(CC)C(=O)NC2CCCC2)c(=O)c2cc3oc(C)cc3n12 (stereo not drawn) returned MITF primary inactive, FBW7 activator inactive, GPR151 activ 13, TEAD-YAP block inactive, GPR151 conf act inactive and GPR119 ag inactive.
Screening OC(CNCCCN1CCOCC1)COC(c1ccc(F)cc1)c1ccc(F)cc1 (stereo not drawn) returned MITF primary inactive, FBW7 activator inactive, GPR151 activ inactive and TEAD-YAP block inactive.
Screening CNCCCOc1c(C)cc(Cl)cc1Br returned MITF primary inactive, FBW7 activator inactive, GPR151 activ inactive and TEAD-YAP block inactive.
Screening CC1=C(C(=O)OCc2ccccc2)C(c2cccc(Cl)c2)NC(=O)N1 (stereo not drawn) returned MITF primary inactive, FBW7 activator inactive, GPR151 activ 5.0, TEAD-YAP block inactive, GPR151 conf act inactive and GPR119 ag inactive.
For C=CCOc1ccc(C(=O)N(Cc2nc(-c3ccc(OC)c(OC)c3)no2)C(C)C)cc1 the results were MITF primary inactive, FBW7 activator inactive, GPR151 activ 12, TEAD-YAP block inactive, GPR151 conf act inactive and GPR119 ag inactive.
Screening CCOc1ccccc1Nc1nnc(SCc2cc(C(C)=O)ccc2OC)s1 returned MITF primary inactive, FBW7 activator inactive, GPR151 activ inactive and TEAD-YAP block inactive.
CS(=O)(=O)c1cnc(N)nc1-c1ccc(C(F)(F)F)cc1 was read as MITF primary inactive, FBW7 activator inactive, GPR151 activ inactive and TEAD-YAP block inactive.
CC(NC(=O)/C=C/c1ccco1)c1ccccc1 (stereo not drawn) was read as MITF primary inactive, FBW7 activator inactive, GPR151 activ 5.1, TEAD-YAP block inactive, GPR151 conf act inactive and GPR119 ag inactive.
For COc1ccc2nc(NC(=O)c3cccc(OCc4ccccc4)c3)sc2c1 the results were MITF primary inactive, FBW7 activator inactive, GPR151 activ inactive and TEAD-YAP block inactive.
C/C(CC(=O)Nc1ccccc1Cl)=N\NC(=O)c1ccncc1 was read as MITF primary inactive, FBW7 activator inactive, GPR151 activ 9.1, TEAD-YAP block inactive, GPR151 conf act inactive and GPR119 ag inactive.
For Cc1cccc(C(=O)Nc2cc(C)nn2-c2nc(C)cc(=O)[nH]2)c1 the results were MITF primary inactive, FBW7 activator inactive, GPR151 activ inactive and TEAD-YAP block inactive.
`CCC(C)NC(=O)C1=C(C)C(=O)OC12CCCCC2` (stereo not drawn) gave MITF primary inactive, FBW7 activator inactive, GPR151 activ 12, TEAD-YAP block inactive, GPR151 conf act inactive and GPR119 ag inactive.
CN(Cc1nc(-c2ccccc2)no1)S(=O)(=O)c1ccc(Cl)cc1 was read as MITF primary inactive, FBW7 activator inactive, GPR151 activ 5.5, TEAD-YAP block inactive, GPR151 conf act inactive and GPR119 ag inactive.
`COc1ccccc1CN1CCNC(=O)C1CC(=O)NCc1csc(C)n1` (stereo not drawn) gave MITF primary inactive, FBW7 activator inactive, GPR151 activ 5.8, TEAD-YAP block inactive, GPR151 conf act inactive and GPR119 ag inactive.
Cc1cccc(CCNC(=O)NCc2noc3ccccc23)c1 was read as MITF primary inactive, FBW7 activator inactive, GPR151 activ 14, TEAD-YAP block inactive, GPR151 conf act inactive and GPR119 ag inactive.
Screening CCOc1ccc(C(=O)NC(=S)Nc2cccnc2)cc1Cl returned MITF primary inactive, FBW7 activator inactive, GPR151 activ 7.1, TEAD-YAP block inactive, GPR151 conf act inactive and GPR119 ag inactive.
For CN(CCCNC(=O)CCn1c(=O)c2cccn2c2cccnc21)C1CCCCC1 the results were MITF primary inactive, FBW7 activator inactive, GPR151 activ 5.3, TEAD-YAP block inactive, GPR151 conf act inactive and GPR119 ag inactive.
For COC(=O)C1=CN(Cc2ccc(F)cc2)C=C(C(=O)OC)C1c1ccc(OCc2ccccc2)c(OC)c1 the results were MITF primary inactive, FBW7 activator inactive, GPR151 activ inactive and TEAD-YAP block inactive.
Screening CC(C)c1nc(CNc2nc3nonc3nc2N(C)C)cs1 returned MITF primary inactive, FBW7 activator inactive, GPR151 activ 6.8, TEAD-YAP block inactive, GPR151 conf act inactive and GPR119 ag inactive.
`COc1cccc(-c2nc3ccccn3c2NCC2CCCO2)c1OC` (stereo not drawn) gave MITF primary inactive, FBW7 activator inactive, GPR151 activ inactive and TEAD-YAP block inactive.
`Cc1ccc([N+](=O)[O-])cc1NC(=O)C1CCCN1S(=O)(=O)c1ccc(Cl)cc1` (stereo not drawn) gave MITF primary inactive, FBW7 activator inactive, GPR151 activ inactive and TEAD-YAP block inactive.
For COc1ccccc1/C=C(\NC(=O)c1ccccc1)C(=O)Nc1cccc(C(C)=O)c1 the results were MITF primary inactive, FBW7 activator inactive, GPR151 activ 5.8, TEAD-YAP block inactive, GPR151 conf act inactive and GPR119 ag inactive.
`O=C(CSc1nnc(NC(=O)Cc2ccc(F)cc2)s1)NCC1CCCO1` (stereo not drawn) gave MITF primary inactive, FBW7 activator inactive, GPR151 activ 5.0, TEAD-YAP block inactive, GPR151 conf act inactive and GPR119 ag inactive.
Screening C/C(=N\NC(=O)CCc1ccccc1)c1ccncc1 returned MITF primary inactive, FBW7 activator inactive, GPR151 activ 7.2, TEAD-YAP block inactive, GPR151 conf act inactive and GPR119 ag inactive.
For COC(=O)COc1cccc(-c2nc(Nc3ccc4[nH]ncc4c3)c3ccccc3n2)c1 the results were MITF primary inactive, FBW7 activator inactive, GPR151 activ inactive and TEAD-YAP block inactive.
For COCCNC(=O)CCCCCn1c(=S)[nH]c2cc3c(cc2c1=O)OCO3 the results were MITF primary inactive, FBW7 activator inactive, GPR151 activ inactive and TEAD-YAP block inactive.
Screening CC(=O)NCc1ccc(-c2nc3ccccc3s2)cc1 returned MITF primary inactive, FBW7 activator inactive, GPR151 activ inactive and TEAD-YAP block inactive.
Screening COc1cccc(N2C(=O)NC(=O)/C(=C/C=C/c3ccco3)C2=O)c1 returned MITF primary inactive, FBW7 activator inactive, GPR151 activ inactive and TEAD-YAP block inactive.

Screens as filed in PubChem BioAssay.
